Residue numbers refer to the chain shown, from its start. Whole data set: some 5,800 sequences, median “enrichment r” near 0.54, cut for the highest 2% near 16. The entries come from a sample that favours the highest values as a whole.
B1: chr17:37686430:37687371:-|three_prime_utr|ENSG00000275410|control|control|control (ssRNA)
RNA: GGGAGUUCUACAGUCCGACGAUCUGCAAUUUCCCCUCUGUGUCCUCUCCCCUCUGCCCUGUAUAUAAUACUAAAGUGUCUAUUAGUUUUCUUUGUAAAGGUCAGAGUCAAAAUUUCAAAAGUGAUCUGUCCCCUCUCCCCUCACAACAGAGGAUUGAGCAUCA
B2: chr5:72209348:72209524:+|3pUTR|ENSG00000131711|msi1_unk|FALSE|overlapping (ssRNA)
RNA: GGGAGUUCUACAGUCCGACGAUCUUAUGUCUUAUAAUCCUGCAUCACUUCUAUCCUAUCCAGUCAUAUCUAAUGUAGAAAAUUAGUUUCCAGUGAAAGUAAUAUGUAGUGCUUUUAUGAUAUUUGUGUGCAAUAUCCCCUCUUCAACAGAGGAUUGAGCAUCA
B3: chr15:49134392:49134529:-|CDS|ENSG00000166200|unk|FALSE|unique (ssRNA)
RNA: GGGAGUUCUACAGUCCGACGAUCAUAUUUGCUUUCCUAGACUGAUGAUGGAGAAGAUGAUCUGAAAAAAGGUACACAGUUAUUAGAAAUAUAUGCUUUGGAAAUUCAAAUGUACACAGCACAGAAAAAUAACAAAAAACUUAACAACAGAGGAUUGAGCAUCA
B4: chr2:99394746:99394872:+|CDS|ENSG00000158417|unk|total|mutant (ssRNA)
RNA: GGGAGUUCUACAGUCCGACGAUCGAUGUGAGAAUUGAACGAGAUGCACAAGAAAUGGCUGACCGUUCCGGAGUCCGAAUUUUCCGUGCAGAAAUUAUUUAUCAUUUAUUUGAUGCCUUUACAAAAUACCGACAAGACUACAAGCAACAGAGGAUUGAGCAUCA
B5: chr2:99394746:99394872:+|CDS|ENSG00000158417|unk|FALSE|unique (ssRNA)
RNA: B4 RNA with C62U, C63A, C67U, C68A, C74U, C75A, C83U, C84A, C128U, C129A
B6: chr5:72209348:72209524:+|3pUTR|ENSG00000131711|msi1_unk|total|mutant (ssRNA)
RNA: B2 RNA with U75C, A76C, U83C, A84C, U106C, A107C
B7: chr5:24509697:24509799:-|CDS|ENSG00000040731|unk|FALSE|unique (ssRNA)
RNA: GGGAGUUCUACAGUCCGACGAUCACUCGACUAUGAGAGCCGAAGACUUUAUACUCUGAAAGUCGAAGCAGAAAACACCCAUGUAGAUCCCCGUUUUUAUUACCUAGGACCAUUUAAAGAUACUACCAUAGUGAAAAUCUCUAUCAACAGAGGAUUGAGCAUCA
B8: ENSG00000176244:stop:overlap|stop_codon|ENSG00000176244|stop_codon|NA|stop_codon (ssRNA)
RNA: GGGAGUUCUACAGUCCGACGAUCAAGAUGCGACGAGUGCCUAUAUUUCUAAAGCAAAGGAGCUGAUAGAAAAAUACGGAAUUUAGAAUACAGCAUAUGAGGAAUUUUUCCUUUUGAAGACUUCCAAAUGCUAUCAUGACCUAACAACAGAGGAUUGAGCAUCA
B9: chr11:101890673:101891278:-|three_prime_utr|ENSG00000187151|control|control|control (ssRNA)
RNA: GGGAGUUCUACAGUCCGACGAUCGUAAUGCAAGUUCUACAAUGAUAAUAUAUUAAAGAUUUUUAAAAGUUUAUCUUUUCACUUAGUGUUUCAAACAUAUUAGGCAAAAUUUAACUGUAGAUGGCAUUUAGAUGUUAUGAGUUUCAACAGAGGAUUGAGCAUCA
B10: chr16:21983864:21984660:-|three_prime_utr|ENSG00000155714|control|control|control (ssRNA)
RNA: GGGAGUUCUACAGUCCGACGAUCAAAGAAAAUUGAGCUGGCAAAAGAUGAAUCUUUCACAAGCAGUGAUGAUAAUGAAAAUGUAGAUUUAGAUAAAAGACUUCAAUAUUAUAGAUAUCCGUGGUCAACUGUGCAUCACCCUGCCAACAGAGGAUUGAGCAUCA
B11: chr17:61865808:61865921:-|3pUTR|ENSG00000108506|unk|FALSE|unique (ssRNA)
RNA: GGGAGUUCUACAGUCCGACGAUCUUCUAUGAGAAUGAGUUUGUAGCUGUUUCAAAUCAUGAAGUGCAUAGUAUCACAUGUGAUAGAAUAUUUAUAACUUUUUAUUAGAUGCUUAAUGUUCAAUUAAGUAAUUUUGAUGUGAAACAACAGAGGAUUGAGCAUCA
B12: chr9:5123879:5124511:-|three_prime_utr|ENSG00000120210|control|control|control (ssRNA)
RNA: GGGAGUUCUACAGUCCGACGAUCCUGGUAAAUUGGAUUGCCAUAUGCAGAAGAAUGAAACUGGACCCAUAUUUAUCACCAUAUAGAAAAAUUAACUCGAUCGAUUACAGACUUAAAUGUAAGAUCUGAAACUAGAAAAAUACUCAACAGAGGAUUGAGCAUCA
B13: chr11:118751385:118751486:-|3pUTR|ENSG00000110367|msi1|FALSE|unique (ssRNA)
RNA: GGGAGUUCUACAGUCCGACGAUCUUGAAGUCUCUUCCCUUUCUACCCAGUACUCGAGCCCAGGGCUAGAAGUUGAAACUCACUAGUAAUGUUAAACACCAUUUUUUUUUUCUUUUUGGGGAGGAGUUGAUAUGCAACUGCAGUCAACAGAGGAUUGAGCAUCA
B14: chr4:173322470:173322571:+|3pUTR|ENSG00000109586|msi1|total|mutant (ssRNA)
RNA: GGGAGUUCUACAGUCCGACGAUCUGCCGCAUUCACUCCCUUACCUACUGGCAUUCCCAGUGCCCUCUGUCCAUACCUACUUCCCGGAUUGCAAAGGAGUCUUCCAACCCGAGAAAAAUUGUCCACUGACAUUUGGGAUUUACUCAACAGAGGAUUGAGCAUCA
B15: chr8:7990417:7990620:-|CDS|ENSG00000205989|control|control|control (ssRNA)
RNA: GGGAGUUCUACAGUCCGACGAUCGAUGUCUGCAACAUAGUAGAAGAUCAAAUUGGUGCCUGCCGAAGAAGGAUGAAGUGCUGUAGAGCAUGGUGGAUUUUAAUGCCAAUUCCAACACCACUUAUCAUGUCAGAUUAUCAAGAACAACAGAGGAUUGAGCAUCA
B16: chr20:37241422:37241523:+|3pUTR|ENSG00000118705|msi1_unk|FALSE|overlapping (ssRNA)
RNA: GGGAGUUCUACAGUCCGACGAUCGUAUGAGAAGAAAAAUGGAAAAAAAAAACUUUAUUUAAAAAAGAAAAAAGUCCAGAUUGUAGUUAUACUUUUGCUUGUUUUUCAGUUUCCCCAACACACAGCAGAUACCUGGUGAGCUCACAACAGAGGAUUGAGCAUCA
B17: chr8:80500255:80500365:+|CDS|ENSG00000205189|unk|total|mutant (ssRNA)
RNA: GGGAGUUCUACAGUCCGACGAUCGAAAAACCAAACUACAAAAAGAUUUAUUUAUAAUAUUCCACCUAAUAAUGAAACGAAUUCCGAAGAUUGCUCAGUAAUGCAGCCACCUGUUGCCUAUCCAGAAGAAAAUACACUACUCAUCAACAGAGGAUUGAGCAUCA
B18: chr2:30158716:30158817:+|CDS|ENSG00000119801|msi1|total|mutant (ssRNA)
RNA: GGGAGUUCUACAGUCCGACGAUCGUUUGCCACUGAAGACAGCCAGCGAUAUAAGGAAGGCCGCGUGAUCCUGGAACGUGCUCCCGUUCGAGAGAGUGAGGGCUUUGAGGAGCAUGUACCAUCUGAUAACUCUUGAAGAUACAGCAACAGAGGAUUGAGCAUCA
B19: chr5:115137525:115137627:-|CDS|ENSG00000152503|unk|FALSE|unique (ssRNA)
RNA: GGGAGUUCUACAGUCCGACGAUCUUUAGCAGAAGAGGCUAUUCUUUGUUUUAUCUUAGUGUAAUGGAGAUACUGUUUUUUCUUAGUGUAAUGGAGAGAGGGCUAAAGAAGAAGCAAUUACACAUUUUGAAAAGCUCUUUGAAGCAACAGAGGAUUGAGCAUCA
B20: ENSG00000115904:stop:overlap|stop_codon|ENSG00000115904|stop_codon|NA|stop_codon (ssRNA)
RNA: GGGAGUUCUACAGUCCGACGAUCUUUUGCAACGAAUGGAAGAAUUUAUUGGAACAGUAAGAGAGCUGUACAGCCAUCAGAAUUAGUUGGAAGUGUGUGGACAAAAGAAGACAAAGAAAUUAACUCUCCUAAUCUUCUGAAAAUCAACAGAGGAUUGAGCAUCA
B21: chr12:122341087:122341188:-|CDS|ENSG00000130779|unk|total|mutant (ssRNA)
RNA: GGGAGUUCUACAGUCCGACGAUCAGAAUUUGCUGAACUAAAAACACAAACCGAGAAAAUGAGACCCGAUUACCAACACGAAACCGAAAAUUUGCAGAAUCAACAAGACUCUGAACGGGCUGCCCAUGCUAAAGAGAUGGAAGCCAACAGAGGAUUGAGCAUCA
B22: ENSG00000136451:be:win_1001|CDS|ENSG00000136451|bound_else_gene|NA|bound_elsewhere_windowed (ssRNA)
RNA: GGGAGUUCUACAGUCCGACGAUCACCAAAAGCAGCAGCAGCAGCAGCAGCAGCAGCAGCAGCAGCAGCAACAACAACAACAACAACAUGUGACAAGCUGGCCAGGGAAGCAAGUAGAAACACUGAGACUGUGGGAAGAAGCUGCAACAGAGGAUUGAGCAUCA
B23: chr15:56434137:56434395:-|CDS|ENSG00000138587|control|control|control (ssRNA)
RNA: GGGAGUUCUACAGUCCGACGAUCAGAGGAAGAGGAGAACUUUAGAAAAACUAUGCUAGCUAAAUUUGCUGAGGAUGAUCGAAUAGAAUUAAUGAAUGCUCAGAAACAAAGAAUGAAGCAGCUGGAACACAGGAGGGCUGUGGACAACAGAGGAUUGAGCAUCA
B24: chr12:122341087:122341188:-|CDS|ENSG00000130779|unk|FALSE|bound_elsewhere (ssRNA)
RNA: B21 RNA with C50U, C51A, C65U, C66A, C83U, C84A
B25: chr5:52955293:52955406:+|3pUTR|ENSG00000213949|unk|total|mutant (ssRNA)
RNA: GGGAGUUCUACAGUCCGACGAUCUACCAACCAGUGUGAGCUGACUUCAGCACACCACUGAGACAGAUUACACGACCGACAGACCGACCGACCGACCGACCGACCGACCGACCGACCGACCGACCGAUAUUGACCGAGAACAUGCAACAGAGGAUUGAGCAUCA
B26: chr5:52955293:52955406:+|3pUTR|ENSG00000213949|unk|FALSE|unique (ssRNA)
RNA: GGGAGUUCUACAGUCCGACGAUCUACCAACCAGUGUGAGCUGACUUCAGCACACCACUGAGACAGAUUACACGAUAGACAGAUAGAUAGAUAGAUAGAUAGAUAGAUAGAUAGAUAGAUAGAUAGAUAUUGAUAGAGAACAUGCAACAGAGGAUUGAGCAUCA

Each binder was assayed against MSI1 full-length (mouse, UniProt Q61474 1-362) (assay: nsRBNS (natural sequence RNA bind-n-seq); RBNS binding buffer (assumed for nsRBNS): 25 mM Tris pH 7.5, 150 mM KCl, 3 mM MgCl2, 0.01% Triton X-100, 500 ug/ml BSA, 20 U/ml SUPERase-In, 4 C; UNK is unkempt and MSI1 is Musashi-1; names of the RNAs are library labels; protein concentration not given here; high values mean tight binding).
Chain of MSI1 full-length (Q61474 whole entry): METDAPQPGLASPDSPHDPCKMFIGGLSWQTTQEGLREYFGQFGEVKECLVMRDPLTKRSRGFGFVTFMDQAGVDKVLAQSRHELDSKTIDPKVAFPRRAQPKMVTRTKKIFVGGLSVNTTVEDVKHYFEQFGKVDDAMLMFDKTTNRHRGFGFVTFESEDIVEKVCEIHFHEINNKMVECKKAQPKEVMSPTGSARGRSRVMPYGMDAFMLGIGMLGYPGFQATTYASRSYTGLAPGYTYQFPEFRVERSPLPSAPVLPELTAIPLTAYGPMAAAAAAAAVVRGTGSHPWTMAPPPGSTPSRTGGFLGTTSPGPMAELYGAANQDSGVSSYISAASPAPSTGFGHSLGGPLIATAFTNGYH

Question: How did the binding signal turn out when B1 was run?
Answer: 0.979 enrichment R

Question: B2 was tested. Which binding signal did it give?
Answer: 22.2 enrichment R

Question: For B3, which binding signal is on record?
Answer: 0.819 enrichment R

Question: B4 was tested. Which binding signal did it give?
Answer: 0.374 enrichment R

Question: With B5 as the binder, how does the binding signal read?
Answer: 35 enrichment R

Question: For B6, which binding signal is on record?
Answer: 0.64 enrichment R

Question: Which binding signal does the source give for B7 here?
Answer: 3.85 enrichment R

Question: How did the binding signal turn out when B8 was run?
Answer: 0.512 enrichment R

Question: For B9, which binding signal is on record?
Answer: 3.72 enrichment R

Question: For B10, which binding signal is on record?
Answer: 43.6 enrichment R

Question: B11 was tested. Which binding signal did it give?
Answer: 5.16 enrichment R

Question: Which binding signal does the source give for B12 here?
Answer: 19.7 enrichment R

Question: With B13 as the binder, how does the binding signal read?
Answer: 1.4 enrichment R

Question: For B14, which binding signal is on record?
Answer: 0.767 enrichment R

Question: How did the binding signal turn out when B15 was run?
Answer: 0.446 enrichment R

Question: With B16 as the binder, how does the binding signal read?
Answer: 1.41 enrichment R

Question: For B17, which binding signal is on record?
Answer: 3.62 enrichment R

Question: How did the binding signal turn out when B18 was run?
Answer: 0.472 enrichment R

Question: For B19, which binding signal is on record?
Answer: 2.18 enrichment R

Question: B20 was tested. Which binding signal did it give?
Answer: 1.25 enrichment R

Question: How did the binding signal turn out when B21 was run?
Answer: 0.402 enrichment R

Question: For B22, which binding signal is on record?
Answer: 0.597 enrichment R

Question: With B23 as the binder, how does the binding signal read?
Answer: 3.42 enrichment R

Question: B24 was tested. Which binding signal did it give?
Answer: 16.5 enrichment R

Question: Which binding signal does the source give for B25 here?
Answer: 0.369 enrichment R

Question: How did the binding signal turn out when B26 was run?
Answer: 67 enrichment R
